About 6,900 (3.6%) of roughly 190,000 compounds were called active. The sample as a whole holds a higher share of actives than the screen did. A number with no mark means an inactive call. Cut-off read from the data, not from the text of the source: active = inhibition above about 50%; inactive = the rest.
The molecules below were run against Huntingtin (Homo sapiens) (UniProt P42858) (assay: mutant huntingtin-calmodulin interaction inhibitors – biochemical, AlphaScreen, primary screen (AID 1671202;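 note: 0% = both proteins with DMSO and 100% = one protein alone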)). Conditions: AlphaScreen His-mHTT/GST-CaM binding, luminescence; at 15 µM, stronger effect = higher value.
Huntingtin (Homo sapiens), sequence (P42858 whole entry, looked up, stated change not applied): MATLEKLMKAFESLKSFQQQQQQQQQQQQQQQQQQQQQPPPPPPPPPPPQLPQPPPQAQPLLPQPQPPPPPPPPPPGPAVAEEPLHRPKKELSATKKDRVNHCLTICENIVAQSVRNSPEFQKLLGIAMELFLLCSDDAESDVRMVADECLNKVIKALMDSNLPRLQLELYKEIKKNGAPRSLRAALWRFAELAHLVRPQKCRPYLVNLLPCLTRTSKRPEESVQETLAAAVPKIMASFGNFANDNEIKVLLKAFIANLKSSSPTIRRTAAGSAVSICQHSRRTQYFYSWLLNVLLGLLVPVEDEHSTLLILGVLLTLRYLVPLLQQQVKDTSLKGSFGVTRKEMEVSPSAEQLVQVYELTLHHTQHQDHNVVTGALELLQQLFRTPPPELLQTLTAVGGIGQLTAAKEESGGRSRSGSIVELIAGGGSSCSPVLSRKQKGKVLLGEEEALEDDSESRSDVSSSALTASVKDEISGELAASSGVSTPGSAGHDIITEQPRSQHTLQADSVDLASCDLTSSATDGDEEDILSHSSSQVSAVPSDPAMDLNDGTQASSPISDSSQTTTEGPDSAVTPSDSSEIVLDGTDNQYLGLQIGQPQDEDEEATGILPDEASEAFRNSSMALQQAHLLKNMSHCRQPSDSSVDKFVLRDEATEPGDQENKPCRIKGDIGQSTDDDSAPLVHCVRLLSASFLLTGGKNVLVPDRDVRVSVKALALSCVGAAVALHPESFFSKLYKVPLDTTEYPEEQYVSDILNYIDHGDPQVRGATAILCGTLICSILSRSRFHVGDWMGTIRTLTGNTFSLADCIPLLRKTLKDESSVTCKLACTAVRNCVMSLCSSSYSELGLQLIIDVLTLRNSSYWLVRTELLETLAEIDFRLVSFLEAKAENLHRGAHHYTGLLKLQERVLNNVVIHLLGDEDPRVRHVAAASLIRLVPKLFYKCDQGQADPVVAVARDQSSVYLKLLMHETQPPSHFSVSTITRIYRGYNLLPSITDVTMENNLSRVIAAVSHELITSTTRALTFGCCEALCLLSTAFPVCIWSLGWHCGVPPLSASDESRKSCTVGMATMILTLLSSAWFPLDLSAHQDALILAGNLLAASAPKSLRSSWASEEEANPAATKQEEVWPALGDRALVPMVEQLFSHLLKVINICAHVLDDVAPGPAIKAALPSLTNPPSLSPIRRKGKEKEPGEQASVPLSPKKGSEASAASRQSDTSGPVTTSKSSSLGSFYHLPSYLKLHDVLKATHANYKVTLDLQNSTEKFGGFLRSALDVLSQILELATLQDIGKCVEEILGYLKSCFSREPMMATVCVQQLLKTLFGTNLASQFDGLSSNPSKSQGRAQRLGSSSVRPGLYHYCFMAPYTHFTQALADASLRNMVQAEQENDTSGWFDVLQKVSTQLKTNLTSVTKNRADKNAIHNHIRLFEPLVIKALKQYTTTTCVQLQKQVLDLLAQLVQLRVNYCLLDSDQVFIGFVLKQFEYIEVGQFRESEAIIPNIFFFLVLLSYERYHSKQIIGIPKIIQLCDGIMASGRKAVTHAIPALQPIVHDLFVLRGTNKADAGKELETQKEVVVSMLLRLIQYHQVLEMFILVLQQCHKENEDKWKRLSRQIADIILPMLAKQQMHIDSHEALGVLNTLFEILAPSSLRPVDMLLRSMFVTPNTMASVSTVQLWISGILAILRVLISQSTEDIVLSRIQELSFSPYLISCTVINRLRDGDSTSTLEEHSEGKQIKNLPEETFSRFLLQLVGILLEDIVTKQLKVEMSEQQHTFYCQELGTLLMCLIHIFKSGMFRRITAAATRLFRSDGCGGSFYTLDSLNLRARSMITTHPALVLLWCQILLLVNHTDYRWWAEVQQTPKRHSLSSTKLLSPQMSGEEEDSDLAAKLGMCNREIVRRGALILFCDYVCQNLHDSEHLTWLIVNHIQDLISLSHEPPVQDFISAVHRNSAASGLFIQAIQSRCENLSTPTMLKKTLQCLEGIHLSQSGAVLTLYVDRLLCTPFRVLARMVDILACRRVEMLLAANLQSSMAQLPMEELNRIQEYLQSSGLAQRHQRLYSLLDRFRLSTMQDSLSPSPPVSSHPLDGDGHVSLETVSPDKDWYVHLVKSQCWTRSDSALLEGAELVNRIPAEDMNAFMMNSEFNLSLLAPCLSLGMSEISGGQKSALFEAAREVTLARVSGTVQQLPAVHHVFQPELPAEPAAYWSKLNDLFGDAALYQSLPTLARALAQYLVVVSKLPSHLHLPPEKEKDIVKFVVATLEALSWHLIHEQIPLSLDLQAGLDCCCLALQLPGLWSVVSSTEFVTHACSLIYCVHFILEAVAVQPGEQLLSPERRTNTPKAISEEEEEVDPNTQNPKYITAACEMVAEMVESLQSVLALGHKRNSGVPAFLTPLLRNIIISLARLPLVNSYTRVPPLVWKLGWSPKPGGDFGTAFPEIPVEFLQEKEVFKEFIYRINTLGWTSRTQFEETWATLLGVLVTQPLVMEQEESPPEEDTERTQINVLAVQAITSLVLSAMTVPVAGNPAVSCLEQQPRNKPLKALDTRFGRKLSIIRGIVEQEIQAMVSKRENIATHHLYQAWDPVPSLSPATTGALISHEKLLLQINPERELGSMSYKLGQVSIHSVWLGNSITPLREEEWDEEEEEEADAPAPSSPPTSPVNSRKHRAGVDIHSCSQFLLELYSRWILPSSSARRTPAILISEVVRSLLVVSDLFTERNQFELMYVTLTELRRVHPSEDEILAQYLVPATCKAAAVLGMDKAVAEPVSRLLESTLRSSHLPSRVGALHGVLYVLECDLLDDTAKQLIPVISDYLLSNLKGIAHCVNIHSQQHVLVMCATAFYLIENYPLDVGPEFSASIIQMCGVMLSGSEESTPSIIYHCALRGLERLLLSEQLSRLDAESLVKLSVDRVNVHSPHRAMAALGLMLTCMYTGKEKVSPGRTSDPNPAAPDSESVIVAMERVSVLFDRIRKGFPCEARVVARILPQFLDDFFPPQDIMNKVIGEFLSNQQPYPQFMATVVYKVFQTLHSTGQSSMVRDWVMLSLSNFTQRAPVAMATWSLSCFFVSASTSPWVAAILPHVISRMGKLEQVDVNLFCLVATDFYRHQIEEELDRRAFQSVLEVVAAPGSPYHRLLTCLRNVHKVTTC

Compound | inhibition
Cc1nc2c(C(=O)NC3CCCC3)cnn2c(C)c1Cc1cccc(Cl)c1 | 79% (active)
Cc1ccc(OCC(O)CN2CCCC2)cc1C (stereo not given) | 1.8%
O=C(CN1C(=O)S/C(=C\c2ccccc2)C1=O)Nc1ccccc1Cl | -5%
COc1ccc(-c2c(C)c3ccc(OCCN4CCCCC4)cc3oc2=O)cc1OC | -2.1%
Cc1ccc(N2CCN(C3CCCCCC3)CC2)cc1 | 7.2%
COc1ccc(CN2CCc3nc(Nc4ccccc4)ncc3C2)c(OC)c1OC | 47.4%
Cc1ccc(COCc2nn(C)c3c2CN(C(=O)Nc2cccc(C)c2)CC3)cc1 | 30.3%
Cc1ccc(N2CC(C(=O)Nc3cc(C(F)(F)F)ccc3Cl)CC2=O)cc1C (stereo not given) | -1%
c1csc(CN2CCN(c3cnn4cnnc4c3)CC2)c1 | 0.4%
O=[N+]([O-])c1ccc(C=Nc2ccc(N=Cc3ccc([N+](=O)[O-])cc3)cc2)cc1 | 4%
COc1cccc(C=C2Oc3c(ccc(O)c3CN3CCCCC3C)C2=O)c1OC (stereo not given) | 15.7%
COc1ccc(OC)c(Nc2nc(CC(=O)Nc3nc4ccccc4s3)cs2)c1 | 54.7% (active)
CC1=C(C(=O)Nc2ccc(Cl)cc2)C(c2ccc(Cl)cc2Cl)n2ncnc2N1 (stereo not given) | 59% (active)
COc1ccc(NCc2ccc(OC)c(C)c2)cc1 | 52% (active)
O=C1NC(=O)/C(=C\c2ccc(OCc3ccc([N+](=O)[O-])cc3)c(Br)c2)N1 | 10%
O=C(CSc1nnc(-c2ccco2)n1-c1ccccc1)Nc1ccc(F)cc1 | 11.2%
CCOC(=O)N1CCCN(C(=O)OCC)CC1 | -5.6%
COc1ccc(C=C2Oc3cc(OC(C)=O)ccc3C2=O)c(OC)c1OC | 16.2%
COc1ccc(N2CCN(C(=O)CSCc3ccccc3)CC2)cc1 | 20.7%
Cc1cc(S(=O)(=O)NCc2cccnc2)c(Cl)cc1Cl | -3.6%
Cc1cc(NC(=O)N2CC3CCCN3c3ccccc32)ccc1Br (stereo not given) | 87% (active)
OCCNc1ncnc2sc3c(c12)CCCCC3 | 1.3%
COc1ccccc1OCCCCOc1ccccc1OC | -8.5%
O=C(NCc1cccc(F)c1)c1cc2n(n1)CCCN(Cc1ccc(Cl)cc1)C2=O | 16.8%
Cc1ccc(C)c(NC(=O)c2cc3n(n2)CCCN(Cc2ccccc2)C3=O)c1 | -4.93%
CC(C)C[C@@H](COc1ccccc1)N1CCN(CC(C)C)CCC1=O | 5.6%
COc1cccc(C(=O)N2CCC(c3nnc(C(F)(F)F)o3)CC2)c1OC | -7.5%
O=C(CC(C(=O)O)N1CCNCC1)Nc1ccc(OC(F)F)cc1 (stereo not given) | -16.1%

Compound | inhibition
CCOCCCNC(=O)C1CCCN(c2nccc(C)n2)C1 (stereo not given) | -8.18%
Cc1cc(C(=O)N2CCOCC2)c2cccc(-c3cccs3)c2n1 | -5.8%
CC(=O)c1nc2sc(C)c(C)c2[nH]1 | -3.74%
COc1ccc(Cl)cc1C(=O)N1CCN(c2ccc3nnc(-c4ccco4)n3n2)CC1 | 72% (active)
C=CCn1c(=O)c2cnc(-c3ccc(Cl)cc3)nc2n(C)c1=O | -3.7%
CCOC(=O)N1CCN(Cc2nc(-c3ccc(N4CCCCCC4)nc3)no2)CC1 | 78.7% (active)
O=C1CC[C@H](O)CCN1[C@H](CSc1ccc(Br)cc1)Cc1ccccc1 | 24.2%
COc1ccc2c(c1)c(=O)oc1c(C)c(OCc3ccc(C(=O)O)o3)ccc12 | 4%
COc1c(S(=O)(=O)Nc2ccc(CC(=O)O)cc2)ccc(Cl)c1Cl | -3%
COc1ccc(-c2c(C)c3ccc(O)c(CN4CCCC4)c3oc2=O)cc1OC | 2.3%
O=C1C[C@H]2C=CCc3cccc(c32)CN1Cc1ccccc1 | 100% (active)
CC(=O)Nc1ccc(N2CCCCC2)nc1 | 2.4%
COc1ccc(N2C(=O)C3CCCN3C2c2cccs2)cc1 (stereo not given) | -7.68%
O=C(COc1ccc([N+](=O)[O-])cc1)c1ccc(O)cc1O | 2.4%
CC1C(=O)N(Cc2cn(Cc3ccco3)nn2)CCS(=O)(=O)N1Cc1ccc(-c2cccc(CO)c2)cc1 (stereo not given) | 30%
Oc1c(C(Nc2ccccn2)c2cccnc2)ccc2cccnc12 (stereo not given) | 100% (active)
CC(C)(C)NC(=O)N1CCC(CNS(=O)(=O)c2ccc(Br)s2)CC1 | -7.3%
CC1CC(=O)N(c2ccc(NC3CCCC(C)C3C)c([N+](=O)[O-])c2)C1=O (stereo not given) | 51% (active)
CN(CCc1ccccn1)C(=O)C1CCCN(c2cnn(C)c(=O)c2)C1 (stereo not given) | -0.11%
CC(=O)NCCc1csc(C2CCN(C(=O)C3(c4ccccc4)CC3)CC2)n1 | 0.81%
COc1ccc(S(=O)(=O)N=C2C=C(Br)C(=O)c3ccccc32)cc1 | 31%
CC(SCc1ccccc1)C(=O)Nc1ccc(Cl)cc1 (stereo not given) | -33.9%
COc1ccc(CCNc2nc(C)nc3sc(C)cc23)cc1OC | 0%
Cc1[nH]nc(-c2ccsc2)c1NC(=O)Cc1ccccc1 | -4%
CC(C)(C)C1=CC(=Nc2ccccc2N)C=C(C(C)(C)C)C1O (stereo not given) | 97% (active)
c1ccc(Nc2nc(-c3ccncc3)cs2)nc1 | 18%
CCC(Sc1nc2n[nH]c(C)c2c(=N)n1-c1ccc(Br)cc1)C(=O)NCCOC (stereo not given) | 75% (active)
